Source: PubChem BioAssay (National Center for Advancing Translational Sciences (NCATS))
Tau fluor cs = counter-screen for tau fibril formation inhibitors; tau K18 P301L Alexa594 fluorescence, heparin fibrillization; Potency, µM (titrated, usually from 57.7 µM), for the others: top-dose activity change, negative = decrease; hit rate 0.93% among 280,000; further: nearly all actives have a fitted effect of over 55% in size
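Human tau K18 P301L (15 uM unlabeled, 0.24 uM Alexa 594-labeled) in 100 mM sodium acetate pH 7 with 20 uM heparin, 6 hr at 37 C. ThT 30 uM added, 1 hr ambient; Alexa 594 FP and total fluorescence read at 555/632 nm.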
RORg inh = blocks mouse ROR gamma transcriptional activity | P51450 | Drosophila S2 Gal4-RORgamma UAS-luciferase reporter, 20 h | Potency, µM (series often up to 53.6 µM), inactives show at the top dose activity change, negative = inhibition, actives largely listed as inhibitors | hit rate 5.4% among 310,000; further: nearly all actives have a fitted effect of over 60% in size
Target sequence (P51450 whole entry, looked up, the tested form may be a part): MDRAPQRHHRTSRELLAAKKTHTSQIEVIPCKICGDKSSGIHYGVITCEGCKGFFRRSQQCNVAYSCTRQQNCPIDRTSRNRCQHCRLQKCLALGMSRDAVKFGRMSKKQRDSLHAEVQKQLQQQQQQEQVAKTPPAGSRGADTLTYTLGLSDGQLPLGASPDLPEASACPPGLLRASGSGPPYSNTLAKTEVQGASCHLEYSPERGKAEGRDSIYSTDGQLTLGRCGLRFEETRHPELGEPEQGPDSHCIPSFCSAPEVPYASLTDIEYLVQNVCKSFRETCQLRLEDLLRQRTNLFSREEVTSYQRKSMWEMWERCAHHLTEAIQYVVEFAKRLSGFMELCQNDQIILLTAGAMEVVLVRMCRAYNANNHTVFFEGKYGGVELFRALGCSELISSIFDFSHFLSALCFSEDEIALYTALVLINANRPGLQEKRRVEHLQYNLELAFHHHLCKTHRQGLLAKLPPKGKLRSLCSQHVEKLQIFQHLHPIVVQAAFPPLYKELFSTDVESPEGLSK
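ROR gamma transcriptional activity was tracked as Gal4-UAS luciferase output in stably transfected Drosophila Schneider cells, with compound added 1 hr before 700 uM copper sulfate induction and a 20 hr ambient-temperature incubation.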
Tau fibril ThT = inhibitors of human tau fibril formation, thioflavin T binding | Potency, µM (titrated, usually from 57.4 µM), without a hit: top-dose activity, negative = inhibition, hits mostly inhibitors | hit rate 2.1% among 270,000 | P10636 | recombinant tau K18 P301L, heparin-induced fibrillization, ThT fluorescence; further: nearly all actives have a fitted effect of over 55% in size
Target sequence (P10636 561-689 P618L limits assumed): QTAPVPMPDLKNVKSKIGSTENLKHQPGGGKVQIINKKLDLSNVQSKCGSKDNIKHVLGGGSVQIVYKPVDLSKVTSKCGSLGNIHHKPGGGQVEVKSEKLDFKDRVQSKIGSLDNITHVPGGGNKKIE
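ThT emission at 510 nm, taken 1 hr after adding 30 uM dye, quantifies aggregates formed when 20 uM heparin acts on human tau K18 P301L for 6 hr at 37 C.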
Tau FP inhib = blocks human tau fibril formation measured by polarization. P10636. K18 P301L tau heparin fibrillization, Alexa594 FP, 6 h. Potency, µM (highest dose often 57.7 µM), for inactives: top-dose activity, negative = inhibition, hits mostly inhibitors. hit rate 0.39% among 280,000. AID 1468; further: nearly all actives have a fitted effect of over 55% in size
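Steps: dispense K18 P301L tau (15 uM plus 0.24 uM Alexa 594 tracer, final) in pH 7 sodium acetate; add compound; add heparin (20 uM final); incubate 6 hr, 37 C; add ThT (30 uM final); after 1 hr ambient, read FP.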
Gal4-VP16 FLuc = counter-screen for ROR gamma inhibitors: Gal4-VP16 reporter; Drosophila S2 Gal4-VP16 UAS-luciferase, luminescence, 20 h; Potency, µM (highest dose often 53.6 µM), for the others: at the highest dose activity, negative = inhibition, actives largely listed as inhibitors; hit rate 3.5% among 310,000; AID 2546;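 further: Gal4-VP16 expression switched on by copper sulfate through the metallothionein promoter; nearly all actives have a fitted effect of over 50% in size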
Starred values were filed as active, the others as inactive; ? = inconclusive; · = no result given; [ ] = another dose, or the depositor's remark. Compounds with a hit are over-represented: about 7.3% of the library has one in this group of screens. The call rests on the fitted dose curve; in most records, active means well fitted curve in the direction sought with a large enough effect; inconclusive means small, poorly fitted or top-dose-only effect, or another doubt; inactive means no such curve, though single readings can be large; an effect the other way counts as inactive or inconclusive. On the % scale 0 is the no-effect control and ±100 the full control effect; potency means the concentration at half of the fitted maximal effect.

SMILES	Tau fluor cs	RORg inh	Tau fibril ThT	Tau FP inhib	Gal4-VP16 FLuc
CCOc1ccccc1NC(=O)Cc1coc2c(C)c(C)ccc12	-16.9%	·	?	-14.0%	·
CCc1ccc(NC(=O)CSc2ncc(S(=O)(=O)c3cc(C)ccc3C)c(=O)[nH]2)cc1	-19.5%	·	-12.8%	-5.2%	·
CC(C)Cn1c(/C=N/Nc2nc3ccccc3[nH]2)nc2ccccc21	28.2µM*[quencher]	1.78µM*	?	13.0%	1.12µM*
COc1ccc(Br)cc1/C=C/C(=O)c1ccc(NC(C)=O)cc1	-12.3%	5.01µM*	?	9.3%	10µM*
CCc1ccc(Nc2n[n+](-c3ccccc3)c(-c3cc(OC)c(OC)cc3Br)s2)cc1	·	10µM*	·	·	-26.2%
Cc1ccc(/C=N/NC(=S)NC(C)C)o1	-11.6%	1.41µM*	-14.8%	-0.4%	2.82µM*
O=C(N/N=C/c1ccccc1F)c1ccccc1OCc1ccccc1	·	-28.0%	·	·	15.4%
COc1ccc(NC(=O)C2CCN(c3nc4ccccc4[nH]3)CC2)cc1OC	-5.1%	·	-9.0%	6.6%	·
COc1ccc(/C=C2\CCCC(C(=O)C(F)(F)F)=C2O)cc1	-17.3%	12.8%	?	-10.4%	-0.6%
C=CCOC(=O)c1cc(-c2ccc(/C=C3\C(=O)NC(=O)C(C#N)=C3C)o2)ccc1Cl	?	25.3%	?	-17.4%	-3.5%
O=C1Nc2cc(Cl)ccc2Oc2cc(Oc3ccccc3)ccc21	-16.0%	·	-6.8%	-3.1%	·
COc1cccc(-c2nc(SCC(=O)NC3CCCC3)c(-c3ccc(F)cc3)[nH]2)c1	12.6µM*[quencher]	·	?	10.4%	·
O=C(Nc1nc(-c2ccccn2)cs1)c1ncc(Cl)c(Cl)c1Cl	-23.3%	6.31µM*	?	-1.3%	10µM*
CCOC(=O)c1ccc(NC(=O)C(C)Sc2nc(=O)cc(N)n2CCc2ccccc2)cc1 (configuration not stated)	?	·	-13.1%	-4.4%	·
Cc1cc(C)c(S(=O)(=O)N2CCN(C(=O)CCn3nc(C)c(C)c3C)CC2)c(C)c1	·	-15.9%	·	·	-2.1%
COc1ccc2c(c1)NC(c1ccc(Cl)cc1)=NC(c1cccs1)=N2	?	·	?	10.5%	·
COc1ccc(S(=O)(=O)N(C(=O)c2ccncc2)c2ccc3oc(C)c(C(C)=O)c3c2)cc1	-20.0%	·	?	10.2%	·
COc1ccccc1CNC(=O)C1CCC(CNS(=O)(=O)c2ccc3c(c2)CCCC(=O)N3)CC1 (configuration not stated)	0.4%	·	2.6%	3.4%	·
CC/C(=N\Nc1ccc([N+](=O)[O-])cc1)c1ccccc1	?	-0.8%	2µM*	-10.4%	-3.4%
Cc1ccc(-c2nnc(Nc3ccc(C(=O)N(C)C)cc3)c3ccccc23)cc1S(=O)(=O)N(C)C	-18.3%	·	-3.1%	-6.3%	·
C/C(=N\Nc1ccc([N+](=O)[O-])cc1)c1ccc(N2CCOCC2)cc1	?	-11.4%	?	?	-8.2%
COc1ccccc1N1CCN(C2CCCN(C(=O)CCc3c(C)noc3C)C2)CC1 (configuration not stated)	·	18.7%	·	·	-17.2%
CC(C)(C)c1ccc(NC(=O)COc2ccc(-n3ccnc3)cc2)cc1	?	10µM*	-35.2%	1.4%	-12.5%
O=C(N/N=C\c1ccc(COc2ccc([N+](=O)[O-])cc2)o1)c1ccc(Cl)cc1	?	12.6µM*	?	?	?
CC(=O)/C=C1/C(=O)Nc2ccccc21	-4.0%	3.55µM*	?	-9.7%	7.08µM*
SMILES	Tau fluor cs	RORg inh	Tau fibril ThT	Tau FP inhib	Gal4-VP16 FLuc
O=C(/C=C/c1cccc(O)c1)c1cccnc1	5.4%	8.91µM*	-15.5%	13.4%	?
O=C(CSc1nc2ccccc2[nH]1)Nc1ccc2c(c1)OCCO2	-11.8%	?	?	-1.2%	4.1%
Cc1ccccc1OCc1n[nH]c(=S)n1-c1cccc(Cl)c1	·	3.98µM*	·	·	4.47µM*
Cc1nc(-c2ccccc2)sc1-c1ccc(SCC(=O)Nc2ccc(F)cc2F)nn1	-19.8%	·	1.6%	-13.9%	·
Cc1ccc(C(=O)N2CCN(c3ccc([N+](=O)[O-])c(NCc4cccnc4)c3)CC2)cc1	-7.8%	?	12.6µM*	10.4%	-3.8%
O=C1C(Cc2ccccc2)NC(=S)N1Cc1ccccc1 (configuration not stated)	-4.6%	12.6µM*	-4.5%	-5.0%	-20.9%
C=CCN(CC=C)C(=S)Nc1cc(Cl)ccc1OC	-16.0%	?	-7.4%	-4.3%	-13.6%
CC(=O)Nc1ccc(NC(=S)NC(=O)/C=C/c2ccc(Cl)cc2)cc1	-7.2%	-13.5%	?	-7.5%	-9.6%[10 µM]
Oc1ccc(Nc2nc(-c3ccc4ccccc4c3)cs2)cc1	7.94µM*[quencher]	-2.2%	5.01µM*	?	-1.3%
COc1cc2c(cc1OC)C(C)N(C(=O)CCc1c[nH]c3ccccc13)CC2 (configuration not stated)	·	0.6%	·	·	1.2%
O=[N+]([O-])c1ccc(-c2ccc(/C=N/Nc3nc(NCc4ccccc4)nc(N4CCOCC4)n3)o2)cc1	?	12.6µM*	2.82µM*	?	?
O=C(CCCN1C(=O)/C(=C/c2ccccc2Cl)SC1=S)NNC(=O)c1ccc(Cl)cc1	-12.5%	?	-7.1%	-8.0%	?
CO[C@@H]1COC(=O)[C@@H](CCSC)NC(=O)C/C=C\[C@@H](C)COC(=O)[C@H](C)NC(=O)C/C=C\[C@H]1C	-25.5%[11.6 µM]	-9.2%[10 µM]	-16.4%[11.5 µM]	?	-14.8%[10 µM]
CCCCn1c(SCC(=O)NC(C)CC)nc2ccc(N3CCOCC3)cc2c1=O (configuration not stated)	?	1.26µM*	?	-7.7%	20µM*
Cc1cc(-c2csc(NC(=O)c3cc4ccccc4o3)n2)c(C)n1C	?	15.8%	?	-1.8%	-0.3%
CCCn1c(N)c(C(=S)NC(=O)C2CC2)c(=O)n(C)c1=O	-0.5%	3.55µM*	-10.5%	2.7%	3.98µM*
COc1ccc(Cl)cc1NC(=O)NNC(=O)c1ccccn1	·	4.47µM*	·	·	7.08µM*
Cc1nc(N2CCCC2)c2c(C(=O)N3CCN(c4cccc(C)c4C)CC3)c(C)oc2n1	-5.3%	·	-4.7%	4.6%	·
COCc1n[nH]c(=S)n1-c1ccccc1	-10.8%	-11.2%	-4.4%	4.5%	1.2%
CC1=CC(C)(C)Nc2ccc(OC(=O)C(Cc3ccccc3)N3C(=O)c4ccccc4C3=O)cc21 (configuration not stated)	?	?	-17.1%	11.0%	-18.4%
CCOC(=O)c1c(C)[nH]c(N=Nc2ccccc2C)c1C	?	3.98µM*	5.01µM*	5.0%	?
CCOC(=O)C1=C(C)N(CCCCCC(=O)O)C(=O)NC1c1ccc(Cl)cc1 (configuration not stated)	·	-0.3%	·	·	5.1%
COc1ccccc1-c1nnc(NC(=O)c2ccc(S(=O)(=O)N(C)Cc3ccccc3)cc2)o1	-8.9%	0.316µM*	-6.9%	-3.2%	0.0028µM*
CC1CC(C)(C)NC(=S)N1CCCC(=O)NCCc1ccc(Cl)cc1 (configuration not stated)	-1.5%	12.6µM*	-1.7%	2.6%	?
Cc1c(N2C(=O)CSC2=S)c(=O)n(-c2ccccc2)n1C	-6.9%	12.6µM*	?	-3.7%	0.7%
